Results published in PubChem BioAssay.
Calls of active or inactive are those of the source. Unless noted, the rule behind the calls is not given here.

Columns and labels:
[1] = compound effects on lung adenocarcinoma cell viability – A549, calcein-AM fluorescence, 48 h, basal, profiling panel (AID 1162); conditions: higher = more signal; note: test concentration not given here
[2] = compound effects on differentiated 3T3-L1 adipocyte viability – cell-based, 3T3-L1 adipocytes, calcein-AM fluorescence, 48 h, basal, profiling panel (AID 1163); conditions: 3T3-L1 adipocytes viability, higher = more signal; note: test concentration not given here
[3] = compound effects on hepatocellular carcinoma cell viability – HepG2, calcein-AM fluorescence, 48 h, basal, profiling panel (AID 1164); conditions: higher = more signal; note: test concentration not given here
[4] = compound effects on multiple myeloma cell viability – MM1S, calcein-AM fluorescence, 48 h, basal, profiling panel (AID 1165); conditions: higher = more signal; note: test concentration not given here
[5] = calcein-AM signal in unstimulated myeloma cells – cell-based, calcein-AM fluorescence, 48 h, PK04 Diversity Set, profiling panel (AID 1166); conditions: RPMI8226 myeloma viability, higher = more signal;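 note: cells grown under basal conditions without added stimulus; test concentration not given here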
[6] = JC-1 mitochondrial signal, unstimulated HepG2 cells – cell-based, JC-1 fluorescence, 24 h, 100 nL compound, profiling panel (AID 1167); conditions: HepG2 mitochondrial potential, higher = more signal; note: test concentration not given here
[7] = JC-1 mitochondrial signal, unstimulated adipocytes – cell-based, JC-1 fluorescence, 3T3-L1 adipocytes, 24 h, 100 nL compound, profiling panel (AID 1168); conditions: JC-1 mitochondrial fluorescence, higher = more signal, called active from +8 up or from −8 down; note: test concentration not given here
[8] = JC-1 mitochondrial signal, unstimulated myeloma cells – cell-based, JC-1 fluorescence, RPMI8226, 24 h, 100 nL compound, profiling panel (AID 1169); conditions: JC-1 mitochondrial potential fluorescence, higher = more signal; note: test concentration not given here
[9] = JC-1 mitochondrial signal, unstimulated MM1S myeloma – cell-based, JC-1 fluorescence, 24 h, 100 nL compound, profiling panel (AID 1170); conditions: MM1S mitochondrial potential, higher = more signal; note: test concentration not given here
[10] = resazurin metabolic signal in A549 cells – cell-based, resazurin fluorescence, 24 h, PK04 Diversity Set, profiling panel (AID 1171); conditions: A549 viability, higher = more signal, called active from +8 up or from −8 down; note: test concentration not given here
[11] = resazurin metabolic signal in HepG2 cells – cell-based, resazurin fluorescence, 24 h, PK04 Diversity Set, profiling panel (AID 1172); conditions: HepG2 viability, higher = more signal; note: test concentration not given here
[12] = budding yeast growth changes without added modifier – OD600, strain BY4716, 24 h, basal condition, primary screen (AID 1173); conditions: S. cerevisiae BY4716 growth, OD600, 24 h; higher = more signal, called active from +8 up or from −8 down
[13] = viability profiling in MM1S myeloma cells – cell-based, resazurin fluorescence, basal, 24 h, PK04 Diversity Set, profiling panel (AID 1174); conditions: higher = more signal, called active from +8 up or from −8 down; note: test concentration not given here
[14] = molecular target: Dihydroorotate dehydrogenase (quinone), mitochondrial (Plasmodium falciparum (isolate 3D7)) (UniProt Q08210); assay: inhibition of P. falciparum DHODH – biochemical, C-terminal His tag, absorbance 600 nm, primary screen (AID 1175); conditions: PfDHODH enzyme, DCIP absorbance 600 nm; higher = more signal, called active from +8 up or from −8 down;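 note: recombinant parasite enzyme with a five histidine tag at its C terminus; test concentration not given here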
Sequence of Dihydroorotate dehydrogenase (quinone), mitochondrial (Plasmodium falciparum (isolate 3D7)) (Q08210 whole entry, looked up): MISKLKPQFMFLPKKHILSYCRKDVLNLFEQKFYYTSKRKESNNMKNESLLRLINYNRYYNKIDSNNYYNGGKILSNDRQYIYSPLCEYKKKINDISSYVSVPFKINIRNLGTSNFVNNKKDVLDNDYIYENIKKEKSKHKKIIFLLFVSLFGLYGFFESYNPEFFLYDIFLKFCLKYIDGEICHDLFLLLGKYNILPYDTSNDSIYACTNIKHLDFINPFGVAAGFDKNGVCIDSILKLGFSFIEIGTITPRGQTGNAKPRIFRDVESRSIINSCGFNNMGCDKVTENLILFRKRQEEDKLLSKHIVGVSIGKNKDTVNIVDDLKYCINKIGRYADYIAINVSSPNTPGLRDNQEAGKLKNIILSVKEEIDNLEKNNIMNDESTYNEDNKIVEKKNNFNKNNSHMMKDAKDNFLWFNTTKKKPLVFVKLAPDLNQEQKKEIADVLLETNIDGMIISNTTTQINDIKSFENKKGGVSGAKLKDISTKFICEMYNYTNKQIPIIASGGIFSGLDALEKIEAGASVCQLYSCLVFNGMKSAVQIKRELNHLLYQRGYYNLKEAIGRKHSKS

[15] = inhibition of PAO1 biofilm formation – strain PAO1, LB-PBS medium, absorbance 600 nm, primary screen (AID 1176); note: test concentration not given here; conditions: P. aeruginosa PAO1 growth/biofilm, A600, 12 h; higher = more signal
[16] = growth modulation of vineyard yeast isolate – strain RM11-1a, OD600, basal, 24 h, primary screen (AID 1177);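 note: cultures grown under basal conditions with no added stressor; test concentration not given here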; conditions: S. cerevisiae RM11-1a growth, OD600, 24 h; higher = more signal, called active from +8 up or from −8 down
[17] = growth of efflux-deficient E. coli DRC39 – strain DRC39, OD650, 24 h, E. coli filamentation inducers, primary screen (AID 1178);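 note: growth measured as culture turbidity by optical density at 650 nm; test concentration not given here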; conditions: E. coli DRC39 acrAB, higher = more signal, called active from +8 up or from −8 down
[18] = growth of efflux-deficient E. coli DRC39 – strain DRC39, OD650, 48 h, E. coli filamentation inducers, primary screen (AID 1179);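 note: screen aims at cell division blockers that make cells filament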; conditions: E. coli DRC39 delta-acrAB growth, higher = more signal, called active from +8 up or from −8 down
[19] = viability profiling in RPMI8226 myeloma cells – cell-based, resazurin fluorescence, basal, 24 h, PK04 Diversity Set, profiling panel (AID 1180); conditions: higher = more signal;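 note: RPMI8826 multiple myeloma cell line at 5000 cells per well; test concentration not given here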
[20] = molecular target: E3 ubiquitin-protein ligase XIAP (Homo sapiens) (UniProt P98170); assay: small molecules binding XIAP protein – biophysical, small-molecule microarray, fluorescence 635 nm, primary screen (AID 1181); conditions: higher = more signal;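 note: score merges 667 nm emission and signal to noise over triplicate slides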
Sequence of E3 ubiquitin-protein ligase XIAP (Homo sapiens) (P98170 whole entry, looked up): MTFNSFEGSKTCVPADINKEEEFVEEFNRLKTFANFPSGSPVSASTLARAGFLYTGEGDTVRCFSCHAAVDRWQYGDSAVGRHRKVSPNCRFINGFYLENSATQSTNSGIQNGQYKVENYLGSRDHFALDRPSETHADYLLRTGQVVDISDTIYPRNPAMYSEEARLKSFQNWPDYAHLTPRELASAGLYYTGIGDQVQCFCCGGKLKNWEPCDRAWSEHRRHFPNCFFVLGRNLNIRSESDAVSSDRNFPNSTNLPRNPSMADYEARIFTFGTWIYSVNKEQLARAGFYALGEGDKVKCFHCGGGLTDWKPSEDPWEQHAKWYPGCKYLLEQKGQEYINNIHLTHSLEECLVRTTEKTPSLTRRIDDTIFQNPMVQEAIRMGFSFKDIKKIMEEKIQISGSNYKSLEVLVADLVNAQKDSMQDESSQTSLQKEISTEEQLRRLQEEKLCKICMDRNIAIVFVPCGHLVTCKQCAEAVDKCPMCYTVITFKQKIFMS

Structure (SMILES) | z-score [1] | z-score [2] | z-score [3] | z-score [4] | z-score [5] | z-score [6] | z-score [7] | z-score [8] | z-score [9] | z-score [10] | z-score [11] | z-score [12] | z-score [13] | composite z-score [14] | z-score [15] | z-score [16] | z-score [17] | z-score [18] | z-score [19] | composite z-score [20]
COC(=O)C1(CC(C)C)C=C2C(=C(c3ccccc3)C(=O)C2C)CN1 (stereo not given) | -0.837 | -0.16 | 0.0661 | 0.601 | -0.12 | 0.0103 | -1.81 (inactive) | -0.604 | -1.1 | -0.614 (inactive) | -1.21 | 0.397 (inactive) | -2.14 (inactive) | -1.58 (inactive) | 0.647 (inactive) | 0.168 (inactive) | -0.33 (inactive) | 0.208 (inactive) | -1.27 | -0.0133
O=C1O[C@@H](c2ccccc2)[C@@H](c2ccccc2)N2[C@@H](c3ccc(O)cc3)[C@]3(C(=O)Nc4ccc(C#CCCO)cc43)[C@@H](C(=O)N3CCN(c4ncccn4)CC3)[C@H]12 | -0.716 | -0.0773 | 0.0219 | 0.441 | 0.1 | -1.95 | -0.252 (inactive) | -0.681 | -0.425 | 0.378 (inactive) | 1.13 | 1.94 (inactive) | 0.609 (inactive) | 0.378 (inactive) | 1.77 (inactive) | 2.96 (inactive) | 1.08 (inactive) | 0.602 (inactive) | 0.509 | -0.197
CCCCCN1CC=CC23O[C@@H]4C=CCCOC(=O)C4[C@H]2C(=O)N(CCCCCCO)[C@@H]3C1=O (stereo not given in full) | -0.182 | -0.131 | 0.28 | 0.762 | 0.494 | 0.306 | 0.737 (inactive) | 0.548 | -0.823 | 0.229 (inactive) | 0.678 | 0.605 (inactive) | 0.0267 (inactive) | 0.401 (inactive) | 0.55 (inactive) | 0.543 (inactive) | 0.649 (inactive) | 0.567 (inactive) | 0.424 | 0.0702
C=C(COC)/C(=C/C[C@H](OC(=O)c1ccncc1)c1ccccc1OCCO)c1cc(C(=O)OC)ccc1OC | -0.0954 | 0.0589 | -0.0472 | -3.34 | -1.58 | 1.94 | -0.658 (inactive) | -0.596 | -0.159 | 0.315 (inactive) | -0.418 | -0.0515 (inactive) | -2.16 (inactive) | -2.32 (inactive) | 0.367 (inactive) | -0.567 (inactive) | -1.31 (inactive) | -1.21 (inactive) | -1.58 | -0.157
O=C(O)[C@@H]1C[C@@H]2C(=O)N3CCC[C@H]3C(=O)N2[C@@H]1c1ccc(O)cc1 | -0.335 | 1.13 | -0.763 | -3.42 | 0.0242 | 0.0357 | -0.184 (inactive) | -0.704 | -1.34 | -0.609 (inactive) | -0.155 | -1.8 (inactive) | -0.695 (inactive) | -1.7 (inactive) | 1.03 (inactive) | -0.113 (inactive) | 0.437 (inactive) | -0.535 (inactive) | 0.16 | 0.0721
CCCCN1CC=CC23O[C@@H]4/C=C\CCC(C)OC(=O)C4[C@H]2C(=O)N(CCCO)[C@@H]3C1=O (stereo not given in full) | -0.615 | 1.57 | -0.241 | 1.04 | -0.386 | -0.534 | 0.276 (inactive) | 0.635 | 0.71 | -0.523 (inactive) | 0.0917 | 1.04 (inactive) | 0.0853 (inactive) | -0.0558 (inactive) | -0.112 (inactive) | 0.487 (inactive) | 0.0475 (inactive) | -0.154 (inactive) | 0.79 | -0.267
CCOC(=O)C1=C[C@@H](C(C)(C)C)N(S(=O)(=O)c2ccc(C)cc2)[C@H]1c1cccc2ccccc12 | -1.35 | -0.15 | -1.62 | -0.205 | -2.97 | 3.37 | 0.348 (inactive) | -0.919 | -0.541 | 0.828 (inactive) | -0.433 | 3.26 (inactive) | -0.835 (inactive) | 0.716 (inactive) | 0.312 (inactive) | 3.01 (inactive) | -0.624 (inactive) | -0.511 (inactive) | -2.66 | 0.307
COc1cc2c(cc1O)C(c1cccs1)N(Cc1cc3c(cc1Br)OCO3)CC2 (stereo not given) | -1.67 | -0.406 | -3.83 | -3.19 | -4.43 | -3.57 | -0.0381 (inactive) | -0.976 | -0.488 | -0.741 (inactive) | -0.608 | -1.4 (inactive) | -0.511 (inactive) | -1.88 (inactive) | -0.227 (inactive) | 0.488 (inactive) | -0.284 (inactive) | -1 (inactive) | -1.59 | 0.483
C[C@@H]1NC(=O)[C@@H](Cc2ccccc2)NC(=O)[C@@]23C(=O)N[C@@H](Cc4ccccc4)C2[C@H](C)[C@@]2(C)O[C@H]2C3/C=C/C/C=C\CNC1=O (stereo not given in full) | -0.312 | 0.599 | -0.543 | 0.18 | -0.377 | -1.36 | -0.308 (inactive) | -0.0163 | 1.09 | -0.879 (inactive) | -1.2 | 0.318 (inactive) | 0.0992 (inactive) | 0.0303 (inactive) | 0.413 (inactive) | 0.652 (inactive) | -0.811 (inactive) | -0.863 (inactive) | 0.329 | -0.0138
N#Cc1ccc(NN2C(C(O)c3ccc(Br)cc3)C=CC3C(=O)N(c4ccccc4)C(=O)C32)cc1 (stereo not given) | 0.647 | 0.0175 | 1.11 | -0.615 | 0.201 | -0.574 | 0.507 (inactive) | 0.244 | 0.0172 | -0.421 (inactive) | -1.3 | -3.42 (inactive) | -0.299 (inactive) | -1.03 (inactive) | 0.819 (inactive) | -1.85 (inactive) | 0.527 (inactive) | 0.656 (inactive) | -0.0706 | 0.179
O=C(C1N=C(c2ccc(OCCCO)cc2)N(c2ccccc2)O1)N1CCCCC1 (stereo not given) | 0.775 | 0.936 | 0.772 | 0.301 | 0.609 | 0.223 | -0.716 (inactive) | -0.779 | -0.313 | 1.07 (inactive) | 0.377 | -0.769 (inactive) | 1.15 (inactive) | -0.152 (inactive) | -1.35 (inactive) | -0.587 (inactive) | 0.457 (inactive) | 0.15 (inactive) | 0.188 | 0.0761
CO[C@H]1O[C@H](CO)[C@@H](OC(=O)Nc2ccc(Br)cc2)[C@@H]2OC(=O)[C@@H](Cc3ccccc3)C/C=C/C[C@H](Cc3ccccc3)C(=O)O[C@@H]12 | 0.468 | 0.424 | -1.35 | -1.41 | -3.32 | 0.125 | 2.12 (inactive) | -1.19 | -0.241 | -3.17 (inactive) | -1.2 | -0.0671 (inactive) | -3.25 (inactive) | -1.25 (inactive) | 0.193 (inactive) | 1.59 (inactive) | 0.547 (inactive) | 0.347 (inactive) | -4.07 | 0.289
